SARS PLpro yeast = SARS-CoV PLP inhibition in yeast; hit rate 0.19% among 330,000; Potency, µM (series often up to 32.9 µM), most hits filed as activators; S. cerevisiae expressing SARS-CoV PLpro, growth rescue; AID 485353; calls by dose curve; further: nearly all actives have a fitted effect of over 55% in size
Sm TGR inh = S. mansoni TGR enzyme inhibition | purified TGR, DTNB reduction, TNB absorbance 405 nm | Q962Y6 | AID 485364 | Potency, µM (doses to about 114 µM), hits mostly inhibitors | hit rate 3% among 360,000; further: nearly all actives have a fitted effect of over 60% in size
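First, TGR (20 nM dispensed) and NADPH were mixed with compound. Second, a 15 min room-temperature incubation followed. Third, further NADPH and then DTNB were added to start the reaction. Finally, TNB absorbance was monitored kinetically.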
HCMV inh = inhibitors of human cytomegalovirus; HFF cells, HCMV-luciferase reporter, 72 h; hits give low values; activity change, negative = inhibition, % at 57.5 µM; hit rate 4.5% among 410,000; in the data active means activity change below about -60%; inconclusive means no clear call, values can overlap the other calls; inactive means above about -39%
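HFF cells seeded 16 h at 37C, treated with compounds, infected with luciferase-reporter HCMV at MOI 1 PFU/cell; luciferase read at 72 h post infection, normalized to buffer-only and Salinomycin controls.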
HCV inh = blocks hepatitis C virus | Huh7.5.1 HCVcc-Cre infection, luciferase reporter, 44 h | Potency, µM (titrated, usually from 41.8 µM), hits mostly inhibitors | hit rate 3.4% among 340,000 | AID 651820
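Whole-lifecycle infectious HCVcc-Cre system; cells 1,000/well, compound then virus (~0.5 moi) added 4 h after plating, 44 h culture. Luciferase read 15 sec following 15 min substrate incubation, room temp.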
Pf growth 96h = inhibits malaria parasite growth, 96 h; P. falciparum luciferase reporter growth, 96 h; hit rate 6.9% among 320,000; Potency, µM (doses to about 28.7 µM), most hits filed as inhibitors
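Cell-based qHTS: luciferase-tagged P. falciparum in erythrocytes (2% hematocrit, 0.05% parasitemia final) incubated with compounds for 96 hours, 37 C, 5% CO2; luciferase detection reagent then added and luminescence measured.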
Pf growth 48h = inhibits P. falciparum growth in the first generation, 48 h. Potency, µM (doses to about 28.7 µM), actives largely listed as inhibitors. P. falciparum luciferase growth in erythrocytes, 48 h. hit rate 5.9% among 310,000
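A one-generation exposure of luciferase-tagged malaria parasites in RPMI 1640/Albumax erythrocyte culture, 37 C and 5% CO2. Inhibition is inferred from decreased luminescence after adding detection reagent.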
Of the large screens only hits and unclear results are named; the others gave an inactive call. This is a sample that favours compounds with a hit; in the whole collection about 15% have one here. Unless noted, the call rests on the fitted dose curve; in most records, active means well fitted curve in the direction sought with a large enough effect; inconclusive means small, poorly fitted or top-dose-only effect, or another doubt; inactive means no such curve, though single readings can be large; an effect the other way counts as inactive or inconclusive.

CC1CCN(CC(=O)N2CCc3ccccc32)CC1	none
Cc1ccc(C)c(S(=O)(=O)N2CCN(C(=O)c3ccc(OCc4c(C)noc4C)cc3)CC2)c1	HCV inh inconclusive, Pf growth 96h inconclusive, Pf growth 48h inconclusive
CCn1c(SCC(=O)Nc2ccc(C)cc2)nnc1-c1ccc(O)cc1	Pf growth 96h 2.6µM, Pf growth 48h inconclusive
CC(CC(=O)NC1CCCCC1)S(=O)(=O)c1ccc2c(c1)NC(=O)CO2 (stereo unspecified)	Pf growth 96h 13µM
COc1ccc(NS(=O)(=O)c2ccc(N3CCOCC3)c(N)c2)cc1	Sm TGR inh inconclusive, HCMV inh -70.3, HCV inh 6.31µM
CCCC1(c2ccccc2)NC(=O)N(CC(=O)c2[nH]c(C)c(C(=O)OCC)c2C)C1=O (stereo unspecified)	HCV inh inconclusive, Pf growth 96h 8.3µM, Pf growth 48h 4.1µM
COc1ccc(Cl)cc1C(=O)Nc1sc2c(c1C(=O)OC(C)C)CCCC2	none (no result: SARS PLpro yeast, HCV inh, Pf growth 96h, Pf growth 48h)
Cn1c(Cn2c(=O)sc3ccccc32)nnc1SCC(=O)Nc1cccc(Cl)c1	Pf growth 96h inconclusive
CCN1C(=O)/C(=C/N(C)c2ccccc2)OC1=S	none
CC12CCC(=O)N1C(C(=O)NNC(=O)COc1ccc(Br)cc1)CS2 (stereo unspecified)	none
Cc1ccc(Nc2ccc(N3CCN(C(=O)c4cccc([N+](=O)[O-])c4)CC3)nn2)cc1	HCMV inh -62 (no result: SARS PLpro yeast, HCV inh, Pf growth 96h, Pf growth 48h)
CCc1ccccc1NC(=O)CN(C)C(=O)Cn1cnc2ccc(Cl)cc2c1=O	Pf growth 96h inconclusive
O=C1CCCN1c1ncc(S(=O)(=O)c2ccc([N+](=O)[O-])cc2)s1	HCV inh inconclusive, Pf growth 96h 4.15µM, Pf growth 48h inconclusive
Cn1c(=O)oc2cc(S(=O)(=O)N3CCCC(C(=O)Nc4ccccn4)C3)ccc21 (stereo unspecified)	Pf growth 96h inconclusive (no result: Pf growth 48h)
C/C(=N\Nc1nc(-c2ccccn2)nc2ccccc12)c1ccc(F)cc1	HCV inh 4.47µM, Pf growth 48h inconclusive (no result: HCMV inh)
Cc1ccc(NC(=O)Cn2nnc(-c3ccccc3NC(=O)c3cccs3)n2)cc1	HCMV inh inconclusive, HCV inh inconclusive, Pf growth 48h 13µM (no result: Pf growth 96h)
COc1cccc(C(Nc2ccccn2)c2c(NC(=O)c3ccco3)sc(C)c2C)c1 (stereo unspecified)	HCMV inh inconclusive, HCV inh inconclusive, Pf growth 96h inconclusive, Pf growth 48h 8.3µM
O=C(c1cc2c(s1)-c1ccccc1OC2)N1CCN(c2ccc(F)cc2)CC1	none (no result: SARS PLpro yeast, HCV inh, Pf growth 96h, Pf growth 48h)
Cc1ccc2cc(C#N)c(NCCNC(=O)C3CC3)nc2c1C	HCMV inh -87.5, HCV inh 10µM, Pf growth 48h inconclusive
CCCCNC(=O)N(O)C1N(CCCC)C(=O)N(CC(=O)OC)C1(C)C (stereo unspecified)	Pf growth 96h 5.2µM
C/C(=N\NC(N)=S)c1ccc(-n2ccnc2)cc1	HCV inh inconclusive, Pf growth 96h inconclusive, Pf growth 48h inconclusive
CCC(=O)Nc1ccccc1Sc1ncnc2scc(-c3ccccc3)c12	Pf growth 96h 4.7µM, Pf growth 48h 13µM
CCOC(=O)c1ccc(NC(=O)CSc2ncc(S(=O)(=O)c3ccc(C)c(Cl)c3)c(=O)[nH]2)cc1	none (no result: SARS PLpro yeast, HCV inh, Pf growth 96h, Pf growth 48h)
Cc1cc(Nc2cccc(Cl)c2)nc2ccc(NC(=O)Cc3cccc(C(F)(F)F)c3)cc12	HCMV inh -99 (no result: SARS PLpro yeast, HCV inh, Pf growth 96h, Pf growth 48h)
CCO[C@@H]1OC(C(=O)N2CCN(Cc3ccc4c(c3)OCO4)CC2)=C[C@H](c2ccc(Br)cc2)[C@H]1CCCO	HCV inh inconclusive, Pf growth 96h 4.1µM, Pf growth 48h 1.3µM
COc1ccc(CCNC(=O)c2sc(=S)n(C)c2N)cc1	Pf growth 96h 1.9µM
CC(NCCC1(Cc2ccccc2Cl)CCOC(C)(C)C1)c1cccs1 (stereo unspecified)	Pf growth 96h 12µM, Pf growth 48h inconclusive
CCOc1ccc(Br)cc1S(=O)(=O)NCc1ccncc1	Pf growth 96h 13µM
Cc1ccc(OCCn2c(NC(=O)c3ccco3)nc3ccccc32)cc1	Pf growth 96h inconclusive, Pf growth 48h 2.9µM
O=P(c1ccccc1)(c1ccccc1)c1nc(-c2ccc(Cl)cc2)oc1N1CCOCC1	HCMV inh -88, HCV inh 10µM, Pf growth 48h 10µM
O=C(NCc1ccc(F)cc1)c1[nH]c(C(F)(F)F)nc1-c1ccccc1	none (no result: SARS PLpro yeast, Sm TGR inh, HCV inh, Pf growth 96h, Pf growth 48h)
COc1ccc(NC(=S)N2C3CCC2CC(NC(=O)NC24CC5CC(CC(C5)C2)C4)C3)c(OC)c1 (stereo unspecified)	Pf growth 96h inconclusive, Pf growth 48h inconclusive
COc1ccc(-n2nc(C(=O)NCC(=O)N3CCOCC3)c3ccccc3c2=O)cc1OC	Pf growth 96h inconclusive
